Assay outcomes from PubChem BioAssay.
Shown is part of a subset that was picked to be rich in hits.
KDM5B inhibitor: Primary screen for KDM5B Histone Demethylases FDH-coupled qHTS. Potency, µM (series often up to 57.7 µM), most hits filed as inhibitors. Lysine-specific demethylase 5B (Homo sapiens), Q9UGL1. actives 2.6% (n = 220,000). KDM5B demethylase, FDH-coupled NADH fluorescence (FDH is formaldehyde dehydrogenase); active = well fitted inhibition curve with a large enough effect; note: 0% is about no effect; nearly all actives have a fitted effect of over 70% in size
Target sequence (Q9UGL1 whole entry, looked up): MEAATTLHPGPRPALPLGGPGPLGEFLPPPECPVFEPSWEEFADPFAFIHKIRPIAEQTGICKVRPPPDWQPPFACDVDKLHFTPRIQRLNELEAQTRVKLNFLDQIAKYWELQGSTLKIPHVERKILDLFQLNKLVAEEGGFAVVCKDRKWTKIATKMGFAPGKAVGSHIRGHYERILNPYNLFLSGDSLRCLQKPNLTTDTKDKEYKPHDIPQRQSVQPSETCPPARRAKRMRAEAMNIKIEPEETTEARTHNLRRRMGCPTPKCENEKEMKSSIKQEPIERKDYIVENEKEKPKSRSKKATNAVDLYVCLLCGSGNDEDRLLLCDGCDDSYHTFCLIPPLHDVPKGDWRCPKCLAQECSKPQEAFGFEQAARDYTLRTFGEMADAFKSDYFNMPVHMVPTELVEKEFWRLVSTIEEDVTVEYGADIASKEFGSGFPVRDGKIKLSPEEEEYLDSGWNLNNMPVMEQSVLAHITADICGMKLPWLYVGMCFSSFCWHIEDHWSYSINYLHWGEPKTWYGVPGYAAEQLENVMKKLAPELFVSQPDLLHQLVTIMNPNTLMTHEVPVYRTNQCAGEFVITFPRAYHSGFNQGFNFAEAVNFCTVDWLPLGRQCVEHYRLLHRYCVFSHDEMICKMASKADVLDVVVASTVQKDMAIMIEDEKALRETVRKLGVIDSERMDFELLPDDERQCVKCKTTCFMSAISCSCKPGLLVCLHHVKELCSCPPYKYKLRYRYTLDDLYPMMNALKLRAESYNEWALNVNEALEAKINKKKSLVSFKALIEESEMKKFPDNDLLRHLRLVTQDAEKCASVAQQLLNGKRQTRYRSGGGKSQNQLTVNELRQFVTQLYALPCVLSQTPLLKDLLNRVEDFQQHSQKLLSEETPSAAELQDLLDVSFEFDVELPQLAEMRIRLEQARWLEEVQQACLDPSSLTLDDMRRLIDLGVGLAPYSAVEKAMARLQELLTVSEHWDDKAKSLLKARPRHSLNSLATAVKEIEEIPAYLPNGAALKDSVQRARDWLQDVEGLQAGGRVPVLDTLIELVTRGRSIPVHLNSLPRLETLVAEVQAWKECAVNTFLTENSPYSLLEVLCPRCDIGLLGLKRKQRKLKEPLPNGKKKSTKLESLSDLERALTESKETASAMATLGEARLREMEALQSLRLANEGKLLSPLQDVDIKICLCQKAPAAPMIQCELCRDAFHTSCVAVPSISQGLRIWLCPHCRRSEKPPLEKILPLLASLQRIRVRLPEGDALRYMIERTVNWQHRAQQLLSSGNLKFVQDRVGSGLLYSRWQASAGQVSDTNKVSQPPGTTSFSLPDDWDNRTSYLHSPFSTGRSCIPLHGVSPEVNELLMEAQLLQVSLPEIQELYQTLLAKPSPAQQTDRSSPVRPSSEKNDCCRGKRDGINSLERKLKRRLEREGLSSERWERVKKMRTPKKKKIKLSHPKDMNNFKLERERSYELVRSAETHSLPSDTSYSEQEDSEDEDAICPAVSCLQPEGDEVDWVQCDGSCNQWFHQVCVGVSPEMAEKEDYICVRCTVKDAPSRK
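Inhibition is measured as reduced NADH fluorescence generation from FDH coupling to formaldehyde release. Truncated KDM5BΔAP at 200 nM final acts on H3K4me3 peptide (12.5 µM in substrate mix) in pH 7.5 HEPES buffer with Tween-20, 30 min, room temperature.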
Starred values were filed as active, the others as inactive; i = inactive. Potency is the fitted concentration of half-maximal effect.

SMILES	KDM5B inhibitor
CCCCn1c(=O)[nH]c(=O)c2c1nc(COC(=O)C1CCCC1)n2CC	i
CCc1ccc(-n2nc(C)c3c(C(=O)N4CCN(c5ccccc5)CC4)cc(C)nc32)cc1	i
C=CCNC(=S)N/N=C1/CCC=C1CCCCC	i
Cc1ccc(CC(=O)N2CCC(NS(=O)(=O)c3ccc(C)cc3)CC2)cc1	i
CCOc1ccccc1CN1CCC2(CCN(C(=O)Nc3ccccc3)CC2)Oc2ccccc21	i
Cc1ccc(-c2nc(C(=O)NCc3ccc4c(c3)OCO4)no2)cc1	i
Cc1noc(/C=C\c2ccc(S(=O)(=O)N3CCN(C)CC3)cc2)c1NC(=O)C1CC1	i
O=C(C1CCCN(c2nc3ncccc3o2)C1)N1CCCC1 (stereo not given)	25µM*
CN(C)c1ccc(-c2noc(-c3nc(-c4ccc5c(c4)OCO5)no3)n2)cc1	i
COc1ccc(Cl)cc1C(=O)Nc1c(N2CCCC2)c2ccccc2oc1=O	i
COc1ccc(C(=O)N[C@H]2CO[C@H]3[C@@H]2OC[C@@H]3n2nnnc2-c2ccc3c(c2)OCO3)cc1	i
COc1cc(OC)c(NC(=O)CCn2ccn3nc4c(c3c2=O)CCCC4)cc1Cl	i
CC(C)(C)C(NCC(=O)NC(C)(C#N)C1CC1)c1cccs1 (stereo not given)	i
O=C(NCc1nnc2cc(-c3nc(C4CC4)no3)ccn12)c1ccc(F)c(F)c1	28µM*
CC(NC(=O)C(=O)c1c[nH]c2ccccc12)c1ccccc1 (stereo not given)	i
CN1C(=O)C(CC(=O)NCC2CCN(Cc3cccc(F)c3)CC2)=C2CCCCC21 (stereo not given)	i
Cc1cc(=O)[nH]c(CCNc2nc(-c3ccncc3)nc3c2c(C)nn3C)n1	20µM*
CN(c1ccccc1)c1ccc2nnc(-c3cc(C(=O)N4CC(O)C4)ccn3)n2n1	i
Cn1nc(C2CCCN2)c2c(C(=O)NCc3ccc(F)cc3)cc(C3CC3)nc21 (stereo not given)	79µM*
O=C(NCc1ccccc1)Nc1c(NC2CCCC2)c2ccccc2oc1=O	i
CCOC(=O)c1c(C)c(CCC(=O)NCCN2CCCCC2)c(C)n1C	i
Cc1nn(-c2ccccc2)nc1C(=O)N[C@H](C)c1onc(-c2cccnc2)c1C(=O)O	25µM*
Cc1noc(C)c1CCC(=O)Nc1nc(C(C)C)cs1	i
COCCCNC(=O)c1c(C)noc1-c1cc(OC)cc(OC)c1	i
COc1ncc(-c2nccc3c(=O)cc(N(C)c4ccccc4)oc23)cn1	i
SMILES	KDM5B inhibitor
Cc1cc(Cl)ccc1OCCCC(=O)OCC(=O)c1c(N)n(C)c(=O)n(C)c1=O	i
Cc1nc2ccc(-c3nc(C4CCOC4)no3)cc2s1 (stereo not given)	i
O=C(NCc1cccs1)c1cc2ccccc2oc1=O	i
COc1cccc(N2CC(C(=O)N3CCC(C(=O)NCC4CC4)C3)NC2=O)c1 (stereo not given)	i
O=S(=O)(NC[C@H]1O[C@@H](CO)[C@@H](O)[C@H]1N1CCN(c2ccccn2)CC1)c1ccc(Cl)cc1	28µM*
CCOCCCNc1nc2c(c(=O)[nH]c(=O)n2C)n1CCOCC	i
O=C1Nc2ccccc2CN(CC2CCCC2)C12CCNC2 (stereo not given)	89µM*
O=C(CCC[C@H]1NC[C@@H]2C[C@H]1CN(Cc1ccccc1)C2)NCC1CCCCC1	i
O=C(c1cccnn1)N1CCC2(CCCN(C3CCOCC3)C2=O)C1 (stereo not given)	i
CN(C)c1ncc2c(n1)C(C)(C(=O)NCCCn1ccnc1)CCC2 (stereo not given)	35µM*
O=C1CC2(CCN(C(=O)c3ccc4c(c3)OCO4)CC2)Oc2cc(Cl)ccc21	i
Cc1[nH]c2nc3ccccc3n2c(=O)c1Cc1ccc(Cl)cc1	i
COc1ccc(-c2noc([C@@H]3CCCN3C(=O)c3ccccn3)n2)cc1	i
Cc1noc(C)c1[S+](=O)([O-])N1CCC2(C1)N=C(c1cccnc1)C(=O)N2 (stereo not given)	i
Cc1cc(C)n(-c2nc3c(c(=O)n(CCc4ccccc4)c(=O)n3C)n2CC(C)C)n1	i
COc1ccc(OC)c([C@@H]2C[C@H](NC(C)=O)C[C@H](Cc3ccccc3)O2)c1	i
O=C(c1cc2ccccc2oc1=O)N1CCN(Cc2cccc(Cl)c2)CC1	i
O=C(NCCc1cnc[nH]1)C1CCN(C2CCCCC2)CC1	i
OC(C#CC(O)(c1ccccc1)c1ccccc1)c1ccc(F)cc1 (stereo not given)	i
Cc1ccccc1OCc1nc(C#N)c(NCCN2CCOCC2)o1	i
COc1cc(OC)cc(-c2nc3ccc(-c4ccc(OC)c(OC)c4OC)cc3o2)c1	25µM*
COCCN1CC2(CCCN(C(=O)c3n[nH]c4ccc(C)cc34)C2)CCC1=O (stereo not given)	i
